From PubChem BioAssay (EPA / NIEHS)
Active and inactive are the calls of the source. How the source made its calls: active means hit-call score of the fitted dose curve at least 0.9, where 1 is the maximum; inactive means score below 0.9.

What follows are molecules tested on Hypoxia-inducible factor 1-alpha (Homo sapiens) (UniProt Q16665) (assay: LTEA_HepaRG_HIF1A: Life Technologies and Expression Analysis (LTEA) Assay for Hypoxia-inducible factor 1 (HIF1A) Trancription factor using HepaRG (AID 2283503;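 further: HIF1A transcript by TaqMan qRT-PCR normalized to ACTB GAPDH and POLR2A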)). Conditions: mRNA level, 48 h; actives raise or lower the signal.
Experimental: LTEA_HepaRG is a cell based, multiplexed-readout assay that uses HepaRG, a human liver cell line, with measurements taken at 48 hours after chemical dosing on a 96-well plate.LTEA_HepaRG_HIF1A is one of 102 assay component(s) measured in the LTEA HepaRG cell culture assay. It is a marker of Cell proliferation, survival, death.Data from the assay component LTEA_HepaRG_HIF1A was analyzed into 1 endpoint. This assay endpoint, LTEA_HepaRG_HIF1A, was analyzed with bidirectional fitting relative to DMSO as the negative control and baseline of activity. Using a type of inducible reporter, measures of mRNA induction for gain or loss-of-signal activity can be used to understand regulation of transcription factor activity. To generalize the intended target to other relatable targets, this assay endpoint is annotated to the dna binding intended target family, where the subfamily is basic helix-loop-helix protein.
A total of 1060 chemcials from the ToxCast library were tested in eight-point concentration-response experiments. Cell culture and cytotoxicity assays were conducted at Thermo Fisher Scientific's Custom Services facility (Madison, WI). A single lot of human HepaRG cells (Thermo Fisher Scientific, Frederick, MD) was used for the cell culture experiments. 96-well format collagen type I coated plates of human HepaRG cells were prepared using established methods. Briefly, cryopreserved HepaRG cells were thawed, plated at a density of approximately 100,000 cells/well in HepaRG Thaw, Plate, and General Purpose media (HPRG770, Thermo Fisher Scientific), and incubated for 48 hours. 0.5% DMSO was selected as vehicle control to balance the requisite need of DMSO in HepaRG cultures to maintain differentiation (for example, baseline metabolism, proportions of hepatocytes vs. cholangiocytes), while enabling further hepatic receptor pathway activation (for example, PXR and CAR) in response to chemical exposure. 48 hours after plating, the culture medium was replaced with HepaRG Serum-Free Incudtion Media. Cells were exposed to each test chemical in duplicate and maintained in CO2 incubators for another 48 hours. Chemical plates were thawed to room temperature and 200x concentrations of treatment groups were prepared. 8-point conentration-reponse curves were made with the highest exposure at 100 uM, followed by half-log dilutions, all in 0.5% DMSO. Each test plate contained variouse controls, induction positive controls (1mM phenobarbital), cytotoxicity positive controls ([…] aflatoxin B1), vehicle controls (0.5% DMSO), and total lysis controls (0.5% DMSO). Cell morphology images were taken using an Essen IncuCyte FLR automated microscope, with six 96-well plates imaged in about 24 minutes. Images were captured and exported and JPEG files. Spent culture media was transfered to black-well plates for the LDH assay, and remaining media was sorted at -80 C for later use. Cells were treated with RLT buffer and frozen until shipped for gene expression analysis. Total RNA was isolated from the cell suspension in 75 uL of Buffer RLT (Qiagen, Germantown, MD 20874) by Quintiles/Expression Analysis (Durham, NC) using a custom isolation procedure. Total RNA from each plate well was transferred to a preamplification plate. Fluidigm's 96.96 Dynamic ArrayTM (Fluidigm, Amsterdam, the Netherlands) technology was used for gene expression analyses by quantitative reverse transcription polymerase chain reaction (qRT-PCR, performed by Quintiles/Expression Analysis, Durham, NC)89. Standard TaqManTM Assays (Applied Biosystems/ThermoFisher Scientific, Foster City, CA) were used to assess the expression of 93 genes selected based on their selectivity and sensitivity to important hepatic receptors known to be modulated by environmental chemicals; importance in human hepatocyte functionality; and hepatotoxicity. […]

Chain of Hypoxia-inducible factor 1-alpha (Homo sapiens) (Q16665 whole entry, looked up): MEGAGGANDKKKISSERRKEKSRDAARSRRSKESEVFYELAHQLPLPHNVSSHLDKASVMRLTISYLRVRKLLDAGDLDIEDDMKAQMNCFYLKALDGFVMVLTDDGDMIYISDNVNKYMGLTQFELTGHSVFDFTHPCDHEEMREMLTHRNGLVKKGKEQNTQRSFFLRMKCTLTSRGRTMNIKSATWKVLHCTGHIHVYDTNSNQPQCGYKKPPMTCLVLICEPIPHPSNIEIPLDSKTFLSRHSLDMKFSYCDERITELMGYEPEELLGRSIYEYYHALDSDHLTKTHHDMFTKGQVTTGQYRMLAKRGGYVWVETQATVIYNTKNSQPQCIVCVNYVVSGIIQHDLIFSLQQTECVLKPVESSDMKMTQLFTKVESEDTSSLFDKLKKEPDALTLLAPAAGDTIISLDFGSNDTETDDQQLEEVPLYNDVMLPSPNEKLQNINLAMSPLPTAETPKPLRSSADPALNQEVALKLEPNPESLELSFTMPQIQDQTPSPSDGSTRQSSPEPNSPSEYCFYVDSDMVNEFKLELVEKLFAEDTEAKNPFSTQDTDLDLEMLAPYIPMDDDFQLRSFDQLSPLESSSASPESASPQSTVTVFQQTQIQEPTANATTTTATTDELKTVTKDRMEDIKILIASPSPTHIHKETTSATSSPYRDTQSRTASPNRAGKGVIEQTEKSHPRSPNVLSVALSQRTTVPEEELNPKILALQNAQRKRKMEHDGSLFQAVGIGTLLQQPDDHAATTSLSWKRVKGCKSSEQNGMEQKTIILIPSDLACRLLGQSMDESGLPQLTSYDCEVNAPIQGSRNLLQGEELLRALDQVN

Row | Structure (SMILES) | outcome | AC50
1 | CC(C)(O)c1cnn2c(-c3ccc(F)c(-c4c(F)cccc4C#N)c3)cnc2n1 | inactive | 
2 | CCC12COCN1COC2 | inactive | 
3 | CCC[CH2][Sn]([Cl])([CH2]CCC)[CH2]CCC |  | 2.07 µM (active)
4 | CC(C)N(Cc1ccccc1)C(=O)C(C)(C)C | inactive | 
5 | CO[C@@H]1[C@H](OC(=O)NC(=O)CCl)CC[C@]2(CO2)[C@H]1[C@@]1(C)O[C@@H]1CC=C(C)C | inactive | 
6 | OCCOCCO | inactive | 
7 | c1ccc(C2CO2)cc1 (stereo not given) | inactive | 
8 | c1ccc(N=Nc2ccccc2)cc1 | inactive | 
9 | CCN(CC)N=O | inactive | 
10 | COc1cc(C=O)cc2c1[C@H](COC(N)=O)[C@]1(OC(C)=O)ON2C[C@H]2[C@@H]1N2C(C)=O |  | 3.94 µM (active)
11 | COC(=O)c1ccccc1N | inactive | 
12 | CCN(CC)CCO | inactive | 
13 | CCCSC(=O)N(CCC)CCC | inactive | 
14 | CC(C)(OOC(C)(C)c1ccccc1)c1ccccc1 | inactive | 
15 | Brc1ccc(Oc2ccccc2)cc1 | inactive | 
16 | CCCCCCCCOC(=O)c1ccc(C(=O)OCCCCCCCC)c(C(=O)OCCCCCCCC)c1 | inactive | 
17 | O=C(N[C@H](c1ccccc1)[C@@H]1CN2CCC1CC2)c1c(Cl)ccc(C(F)(F)F)c1Cl | inactive | 
18 | Nc1ccc([N+](=O)[O-])cc1 | inactive | 
19 | Cc1ccc(N)c(N)c1 | inactive | 
20 | Nc1ccc(Cl)cc1N |  | 19.7 µM (active)

Row | Structure (SMILES) | outcome | AC50
21 | [O-][Cl+]O | inactive | 
22 | Nc1cc(Cl)cc(C(=O)O)c1Cl | inactive | 
23 | O=[N+]([O-])C(Br)(CO)CO | inactive | 
24 | CCCCC(CC)COC(=O)c1ccc(C(=O)OCC(CC)CCCC)c(C(=O)OCC(CC)CCCC)c1 (stereo not given) | inactive | 
25 | c1ccc2c(c1)-c1cccc3cccc-2c13 | inactive | 
26 | CCCCCCCCCCCCCN1CC(C)OC(C)C1 (stereo not given) | inactive | 
27 | O=[N+]([O-])c1ccc(Oc2ccc(Cl)cc2Cl)cc1 | inactive | 
28 | OCCCBr | inactive | 
29 | Oc1ccc2ccc3cccc4ccc1c2c34 | inactive | 
30 | CCCCCOC(=O)c1ccccc1C(=O)OCCCCC | inactive | 
31 | Cc1ccc([N+](=O)[O-])cc1 | inactive | 
32 | O=C1CCCO1 | inactive | 
33 | O=P(OCCCl)(OCCCl)OCCCl | inactive | 
34 | N#CC(Br)(Br)C(N)=O | inactive | 
35 | c1ccc2c(c1)oc1ccccc12 | inactive | 
36 | Cc1cc(N=Nc2ccccc2C)ccc1N |  | 7.09 µM (active)
37 | Cc1ccc(N=C=O)cc1N=C=O | inactive | 
38 | CN(C)C(=O)Nc1ccc(Cl)cc1 | inactive | 
39 | O=C(Oc1ccc(Br)cc1)N1CCN2CCC1CC2 | inactive | 
40 | N#CC(Br)Br | inactive | 
